ChEMBL document CHEMBL3988442, “University of Dundee, Small-Polar-MMV Screening Library” (2021)
For some of these results: Results with a measured potency or affinity are listed apart.

How the values were obtained:
Set-up in all cases: scale not given: direction of the effect not stated beside the values
[1] = molecular target: Protein translocase subunit SecA (Escherichia coli (strain K12)) (UniProt P10408); test: Assay to Identify E. coli SecA ATPase Inhibitors; format: functional; conditions: 30 µM
Chain of Protein translocase subunit SecA (Escherichia coli (strain K12)) (P10408 whole entry): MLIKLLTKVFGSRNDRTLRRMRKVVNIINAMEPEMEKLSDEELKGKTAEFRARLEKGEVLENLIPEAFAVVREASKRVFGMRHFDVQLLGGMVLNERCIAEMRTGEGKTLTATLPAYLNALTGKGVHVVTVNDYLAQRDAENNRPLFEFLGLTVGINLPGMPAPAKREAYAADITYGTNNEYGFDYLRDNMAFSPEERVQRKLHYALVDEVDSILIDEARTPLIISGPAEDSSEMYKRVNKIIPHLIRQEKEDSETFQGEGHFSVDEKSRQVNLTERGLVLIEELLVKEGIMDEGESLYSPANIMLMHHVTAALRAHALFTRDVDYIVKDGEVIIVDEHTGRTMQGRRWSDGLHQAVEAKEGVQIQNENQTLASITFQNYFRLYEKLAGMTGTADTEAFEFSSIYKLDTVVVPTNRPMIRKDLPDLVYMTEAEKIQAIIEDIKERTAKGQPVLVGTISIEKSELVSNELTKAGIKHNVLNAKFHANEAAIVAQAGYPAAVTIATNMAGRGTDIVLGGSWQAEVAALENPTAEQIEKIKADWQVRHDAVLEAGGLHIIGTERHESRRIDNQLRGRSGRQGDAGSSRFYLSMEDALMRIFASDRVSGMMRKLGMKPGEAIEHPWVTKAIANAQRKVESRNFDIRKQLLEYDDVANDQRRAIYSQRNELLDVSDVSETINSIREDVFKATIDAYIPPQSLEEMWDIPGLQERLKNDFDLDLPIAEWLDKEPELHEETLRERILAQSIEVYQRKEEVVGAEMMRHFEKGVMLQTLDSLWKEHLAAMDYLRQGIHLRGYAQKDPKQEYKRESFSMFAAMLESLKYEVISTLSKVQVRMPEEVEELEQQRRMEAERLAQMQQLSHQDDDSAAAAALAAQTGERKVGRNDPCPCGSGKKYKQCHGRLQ

[2] = molecular target: T1, Ubiquitin-activating enzyme e1, putative (Leishmania donovani (strain BPK282A1)) (UniProt E9BSI1); test: Leishmania donovani Ubiquitin Activating Enzyme (LdE1); format: functional; conditions: 30 µM
T1 sequence (whole entry): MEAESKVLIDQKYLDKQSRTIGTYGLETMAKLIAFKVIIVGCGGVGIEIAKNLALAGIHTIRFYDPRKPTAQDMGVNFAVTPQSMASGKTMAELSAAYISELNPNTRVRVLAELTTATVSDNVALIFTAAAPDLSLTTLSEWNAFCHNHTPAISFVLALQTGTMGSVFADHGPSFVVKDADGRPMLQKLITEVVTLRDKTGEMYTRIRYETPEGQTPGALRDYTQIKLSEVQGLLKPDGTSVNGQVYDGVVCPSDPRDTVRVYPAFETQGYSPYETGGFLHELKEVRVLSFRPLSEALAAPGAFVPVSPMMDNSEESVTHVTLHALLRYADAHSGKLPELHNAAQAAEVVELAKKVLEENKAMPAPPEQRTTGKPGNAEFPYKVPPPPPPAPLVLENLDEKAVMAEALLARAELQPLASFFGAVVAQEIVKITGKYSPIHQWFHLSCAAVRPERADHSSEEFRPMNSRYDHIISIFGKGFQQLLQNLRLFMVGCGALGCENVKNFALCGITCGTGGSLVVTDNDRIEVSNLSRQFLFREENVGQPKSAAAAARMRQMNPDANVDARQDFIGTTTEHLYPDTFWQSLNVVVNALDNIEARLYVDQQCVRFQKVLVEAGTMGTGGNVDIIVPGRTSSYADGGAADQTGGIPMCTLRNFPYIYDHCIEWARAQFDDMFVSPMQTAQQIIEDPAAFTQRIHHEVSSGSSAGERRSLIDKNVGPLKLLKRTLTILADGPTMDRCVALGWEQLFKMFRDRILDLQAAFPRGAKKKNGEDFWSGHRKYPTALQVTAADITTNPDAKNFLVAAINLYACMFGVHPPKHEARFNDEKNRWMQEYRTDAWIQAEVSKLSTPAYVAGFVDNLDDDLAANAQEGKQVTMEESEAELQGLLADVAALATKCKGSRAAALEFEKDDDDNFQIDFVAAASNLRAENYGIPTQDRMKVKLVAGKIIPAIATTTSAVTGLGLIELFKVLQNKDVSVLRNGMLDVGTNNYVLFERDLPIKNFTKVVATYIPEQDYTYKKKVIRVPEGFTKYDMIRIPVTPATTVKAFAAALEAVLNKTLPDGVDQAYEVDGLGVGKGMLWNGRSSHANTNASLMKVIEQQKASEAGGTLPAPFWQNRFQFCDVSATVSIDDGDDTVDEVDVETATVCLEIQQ

[3] = molecular target: Sialic acid-binding Ig-like lectin 9 (Homo sapiens) (UniProt Q9Y336); test: Hs-Siglec9 ALPHAscreen SOP 20170721; conditions: 10 µM
Chain of Sialic acid-binding Ig-like lectin 9 (Homo sapiens) (Q9Y336 whole entry): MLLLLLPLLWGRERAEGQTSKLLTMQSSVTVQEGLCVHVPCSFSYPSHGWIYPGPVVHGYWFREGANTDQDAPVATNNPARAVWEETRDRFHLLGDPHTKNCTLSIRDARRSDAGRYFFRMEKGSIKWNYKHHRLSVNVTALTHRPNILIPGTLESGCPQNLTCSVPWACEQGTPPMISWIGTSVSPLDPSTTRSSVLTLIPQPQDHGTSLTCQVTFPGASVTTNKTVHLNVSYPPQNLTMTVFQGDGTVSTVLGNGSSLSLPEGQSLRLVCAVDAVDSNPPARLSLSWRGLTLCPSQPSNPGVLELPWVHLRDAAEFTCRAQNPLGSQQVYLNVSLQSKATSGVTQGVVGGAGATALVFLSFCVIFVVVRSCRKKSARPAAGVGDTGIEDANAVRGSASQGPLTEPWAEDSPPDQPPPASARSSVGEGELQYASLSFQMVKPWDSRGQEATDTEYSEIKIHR

[4] = system: Trypanosoma cruzi; test: Trypanosoma cruzi phosphomannomutase and mannose-1-phosphate guanylyltransferase assay; format: functional; conditions: 10 µM
[5] = molecular target: T2, Arginase-2, mitochondrial (Homo sapiens) (UniProt P78540); test: in vitro enzyme assay to detect the production of urea directly proportional to the activity of Arginase II; format: functional; conditions: 33.3 µM; also: in the data most compounds retested in dose-response had high values
T2 sequence (whole entry): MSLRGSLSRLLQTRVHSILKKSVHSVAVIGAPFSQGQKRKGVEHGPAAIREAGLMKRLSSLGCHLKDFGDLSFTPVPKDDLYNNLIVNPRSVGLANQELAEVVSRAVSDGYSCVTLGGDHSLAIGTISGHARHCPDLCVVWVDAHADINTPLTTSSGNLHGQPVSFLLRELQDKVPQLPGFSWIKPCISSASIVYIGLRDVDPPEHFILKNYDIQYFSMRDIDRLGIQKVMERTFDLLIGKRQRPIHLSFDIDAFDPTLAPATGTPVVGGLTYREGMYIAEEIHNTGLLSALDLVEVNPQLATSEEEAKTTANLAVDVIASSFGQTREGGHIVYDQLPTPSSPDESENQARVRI

[6] = molecular target: T3, Proteasome subunit beta (Trypanosoma cruzi) (UniProt O96673); test: Trypanosoma cruzi proteasome chymotrypsin-like activity (TcProtChymo) assay.; also: in the data most compounds retested in dose-response had high values; format: functional; conditions: 9.37 µM
T3 sequence (whole entry): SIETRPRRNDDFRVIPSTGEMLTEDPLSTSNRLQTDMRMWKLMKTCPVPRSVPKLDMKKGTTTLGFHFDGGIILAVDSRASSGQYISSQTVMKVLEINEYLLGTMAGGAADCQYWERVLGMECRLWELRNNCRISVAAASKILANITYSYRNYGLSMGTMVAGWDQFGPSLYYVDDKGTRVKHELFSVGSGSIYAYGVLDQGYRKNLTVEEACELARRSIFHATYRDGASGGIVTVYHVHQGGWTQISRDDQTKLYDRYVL

[7] = organism: Homo sapiens; test: To identify inhibition of the IFN signalling (Jak-Stat) pathway via expression of an eGFP reporter gene under the control of an IFN-stimulated response element (ISRE) containing MxA promoter.; format: functional; conditions: 30 µM
[8] = molecular target: T4, Tyrosyl-tRNA synthetase, putative (Trypanosoma cruzi (strain CL Brener)) (UniProt Q4DSP6); test: Trypanosoma cruzi tyrosyl tRNA synthetase (TcYRS) _High Tyrosine SOP; format: functional; conditions: 30 µM; also: in the data most compounds retested in dose-response had high values
T4 sequence (whole entry): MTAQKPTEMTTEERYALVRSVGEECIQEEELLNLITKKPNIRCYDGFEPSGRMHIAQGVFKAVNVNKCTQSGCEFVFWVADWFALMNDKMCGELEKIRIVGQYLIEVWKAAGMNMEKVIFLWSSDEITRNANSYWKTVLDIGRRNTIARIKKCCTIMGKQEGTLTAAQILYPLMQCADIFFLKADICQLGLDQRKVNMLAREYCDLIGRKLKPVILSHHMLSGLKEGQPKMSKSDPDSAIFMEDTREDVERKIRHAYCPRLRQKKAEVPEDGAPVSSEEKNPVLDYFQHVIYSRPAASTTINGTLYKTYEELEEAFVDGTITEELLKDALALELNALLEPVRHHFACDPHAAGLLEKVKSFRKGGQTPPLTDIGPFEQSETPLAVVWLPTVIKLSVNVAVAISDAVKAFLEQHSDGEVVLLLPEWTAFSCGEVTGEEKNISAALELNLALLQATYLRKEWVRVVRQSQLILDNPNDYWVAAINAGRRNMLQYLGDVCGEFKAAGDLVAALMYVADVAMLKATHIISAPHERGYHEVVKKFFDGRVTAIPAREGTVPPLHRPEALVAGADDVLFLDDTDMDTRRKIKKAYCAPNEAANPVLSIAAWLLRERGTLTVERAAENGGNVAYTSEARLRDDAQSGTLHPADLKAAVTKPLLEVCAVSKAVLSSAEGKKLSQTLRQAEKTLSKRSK

[9] = molecular target: T4, Tyrosyl-tRNA synthetase, putative (Trypanosoma cruzi (strain CL Brener)); test: Trypanosoma cruzi tyrosyl tRNA synthetase (TcYRS) SOP; format: functional; conditions: 30 µM
[10] = molecular target: Chromo domain-containing protein 1 (Saccharomyces cerevisiae (strain ATCC 204508 / S288c) (Baker's yeast)) (UniProt P32657); test: ScCHD-1 Enzyme Inhibition Assay; format: functional; conditions: 30 µM; also: in the data most compounds retested in dose-response had high values
Chain of Chromo domain-containing protein 1 (Saccharomyces cerevisiae (strain ATCC 204508 / S288c) (Baker's yeast)) (P32657 whole entry, the tested form may be a part): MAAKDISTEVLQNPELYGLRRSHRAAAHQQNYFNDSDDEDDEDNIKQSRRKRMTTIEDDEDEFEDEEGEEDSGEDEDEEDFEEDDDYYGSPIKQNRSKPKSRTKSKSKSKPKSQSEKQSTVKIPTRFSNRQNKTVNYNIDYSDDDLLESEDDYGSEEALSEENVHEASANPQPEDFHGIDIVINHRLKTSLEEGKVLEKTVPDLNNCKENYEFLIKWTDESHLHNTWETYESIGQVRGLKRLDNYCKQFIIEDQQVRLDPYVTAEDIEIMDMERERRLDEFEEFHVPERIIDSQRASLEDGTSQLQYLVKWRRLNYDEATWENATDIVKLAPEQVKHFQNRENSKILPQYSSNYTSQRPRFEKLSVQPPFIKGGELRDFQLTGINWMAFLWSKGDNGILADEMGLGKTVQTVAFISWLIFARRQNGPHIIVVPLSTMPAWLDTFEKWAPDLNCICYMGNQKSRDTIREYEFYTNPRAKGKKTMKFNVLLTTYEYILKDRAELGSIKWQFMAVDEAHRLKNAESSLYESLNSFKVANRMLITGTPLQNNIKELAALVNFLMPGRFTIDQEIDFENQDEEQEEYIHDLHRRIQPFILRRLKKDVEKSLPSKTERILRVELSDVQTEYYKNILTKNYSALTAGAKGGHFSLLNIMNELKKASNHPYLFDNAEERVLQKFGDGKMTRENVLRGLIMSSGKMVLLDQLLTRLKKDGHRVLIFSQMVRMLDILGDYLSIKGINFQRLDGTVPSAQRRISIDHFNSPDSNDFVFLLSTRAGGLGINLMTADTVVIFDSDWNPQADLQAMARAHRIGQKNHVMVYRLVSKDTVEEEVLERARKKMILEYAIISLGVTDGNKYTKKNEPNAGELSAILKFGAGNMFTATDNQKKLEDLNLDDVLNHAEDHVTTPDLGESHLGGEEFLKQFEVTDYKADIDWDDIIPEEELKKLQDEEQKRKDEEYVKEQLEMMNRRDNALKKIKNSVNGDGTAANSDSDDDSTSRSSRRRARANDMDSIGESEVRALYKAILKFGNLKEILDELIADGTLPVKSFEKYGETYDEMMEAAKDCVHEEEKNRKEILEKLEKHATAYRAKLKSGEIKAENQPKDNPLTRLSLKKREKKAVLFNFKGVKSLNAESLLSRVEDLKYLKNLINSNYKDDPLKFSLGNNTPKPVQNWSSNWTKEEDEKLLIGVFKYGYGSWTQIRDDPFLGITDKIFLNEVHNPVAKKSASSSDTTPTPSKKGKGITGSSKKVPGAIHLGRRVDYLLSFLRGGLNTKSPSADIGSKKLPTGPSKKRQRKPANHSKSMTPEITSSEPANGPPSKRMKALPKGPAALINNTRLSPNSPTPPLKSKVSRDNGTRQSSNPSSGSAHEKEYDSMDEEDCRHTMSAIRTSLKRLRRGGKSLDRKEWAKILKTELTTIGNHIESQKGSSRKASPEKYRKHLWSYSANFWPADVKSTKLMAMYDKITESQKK

Row | SMILES | Percent Effect [1] [%] | Percent Effect [2] [%] | Percent Effect [3] [%] | Percent Effect [4] [%] | Percent Effect [5] [%] | Percent Effect [6] [%] | Percent Effect [7] [%] | Percent Effect [8] [%] | Percent Effect [9] [%] | Percent Effect [10] [%]
1 | Cc1ccc(NC(=O)C(C)N2CCCN(c3nccs3)CC2)c(C)c1 (stereo not given) | -1.1 | 15.4 | -3.51 | -1.41 | 4.51 | 14.1 | 8.08 | 2.39 | 6.02 | -0.819
2 | CC1(C)OCC(CNC(=O)c2cnn(-c3ccc(Cl)cc3)c2N)O1 (stereo not given) | 2.19 | 17.3 | -9.2 | -2.76 | -0.443 | 14 | 15.1 | -6.35 | 2.5 | -22.4
3 | CCOCC1CC2(CCN(Cc3ccccn3)CC2)CO1 (stereo not given) | -9.03 | 1.3 | 1.88 | 0.292 | -2.83 | 11.7 | -4.94 | 2.63 | 5.13 | 16.1
4 | Cc1cnn(CC2CCCCN2CCn2cncn2)c1 (stereo not given) | -1.55 | 16 | -7.29 | -3.61 | 4.88 | 14.2 | 5.08 | 5.79 | 7.69 | -6.72
5 | CN1CCN(CCO)C(=O)C12CCN(Cc1ccsc1)CC2 | -2.2 | 9.09 | -2.51 | -1.88 | 1.83 | 13.5 | -2.12 | 3.87 | 12.5 | -7.99
6 | COCCc1noc(CN2CCOC(Cn3nc(C)cc3C)C2)n1 (stereo not given) | -2.32 | 10.4 | 14.5 | 6.72 | 8.4 | -7.89 | 7.1 | 4.9 | 18.8 | -6.59
7 | CC(=O)N1CCC(c2cc(C(F)(F)F)n3ccnc3n2)CC1 | -2.29 | 9.33 | -6.3 | 0.789 | 0.443 | 16.1 | 6.98 | 7.41 | -25 | -32.2
8 | COc1ccc(CN2CCC3(CC2)CCN(CC(C)C)C3=O)cc1 | -1.79 | -1.3 | -0.794 | -0.75 | -3.2 | -0.601 | 6.85 | 0.966 | 0 | -5.19
9 | COc1ncccc1CNC(=O)c1cccc(C)n1 | -0.149 | 23.1 | -18.5 | 6.1 | -5.74 | 18.5 | 18.5 | 6.22 | 22.9 | -3.56
10 | Cn1cc(-c2nc(CNCCn3cccn3)cs2)cn1 | 3.44 | 10.3 | -15.7 | -6.67 | -0.41 | 16 | 32.9 | 8.13 | 13.2 | 27.9
11 | Cc1occc1CNC(=O)N(CCCO)C1CCc2ccccc21 (stereo not given) | -4.54 | 10.7 | 5.35 | 3.41 | -1.77 | 4.33 | 16.1 | 2.63 | 7.69 | -8.92
12 | CCS(=O)(=O)c1ncc(CN(C)Cc2ccccn2)n1CCOC | -6.13 | 5.41 | 13.7 | 5.33 | 2.45 | 5.65 | 3.71 | 4.79 | 14.6 | -2.76
13 | OC(CN1CCOCC1)CN1CCc2c(ncn2C2CC2)C1 (stereo not given) | -2.85 | 26.7 | -6.52 | -1.21 | -4.88 | 14.3 | 17.9 | 1.58 | 7.69 | -10.6
14 | COCCN1CCN(Cc2cccc(OCC(N)=O)c2)CC1C (stereo not given) | -6.03 | 0 | -0.422 | -3.81 | -0.887 | -0.255 | 7.49 | 2.63 | 0 | -4.22
15 | CN(Cc1nnc(C2CC2)o1)C1CCN(CCCc2cnn(C)c2)C1 (stereo not given) | -0.864 | 10.7 | -3.87 | -2.61 | -2.22 | 22.1 | 18.5 | 11.1 | 15.4 | -5.79
16 | Cc1cnc(N2CCC3(CCN(CC4CC4)C3=O)CC2)nc1 | -0.786 | 16.9 | -3.91 | -4.13 | 3.65 | 8.84 | 17.8 | 8.7 | 12.5 | -11.4
17 | COc1ccc(CN2CCC3(CC(Nc4ccncn4)C3)C2)c(OC)c1 (stereo not given) | -3.35 | 9.33 | 5.58 | -2.76 | -3.54 | 8.21 | 5.35 | 5.29 | 7.5 | -20.7
18 | CN(CC(=O)N1CCCN(Cc2cscn2)CC1)c1cnccn1 | 0.471 | -18.2 | 7.79 | -4.29 | -3.07 | 0.351 | 9.75 | 0 | 4.71 | 5.41
19 | CC(C)c1nnc2n1CCN(C(=O)c1ccc3cc[nH]c3c1)C2 | -6.11 | 10.7 | 4.04 | -1.61 | 2.66 | 1.27 | 6.35 | 5.79 | 12.8 | -9.74
20 | CC(C)c1noc(CCC(=O)NCC2CCS(=O)(=O)C2)n1 (stereo not given) | -2.91 | 21.3 | 0.895 | 2.81 | -0.444 | 12.3 | 1.69 | 1.58 | 17.9 | -12.2
21 | CC(c1nc(C2CC2)no1)N1CCN(Cc2ccsc2)CC1 (stereo not given) | -4.58 | 2.56 | 2.79 | 1.97 | -1.64 | 3.67 | 3.35 | 4.31 | 8.43 | -5.15
22 | O=C1CC(c2ccccc2)C2(CCN(Cc3ccccn3)CC2)N1 (stereo not given) | 0.295 | 22.1 | -3.53 | -5.25 | 3.2 | 8.33 | 18.5 | 7.73 | 15 | -9.1
